Experimental data: PubChem BioAssay (NCI)
The panel holds about 79,000 compounds, 15% with a hit somewhere; the sample as a whole holds those more often. The source made the active and inactive calls. Rule as the data show it: active = growth inhibition above about 70%; inactive = the rest.

Assay: NCI Yeast Anticancer Drug Screen. Data for the mgt1 strain (AID 153)
Settings: S. cerevisiae mgt1 mutant growth inhibition; at 11.0 µM; hits give high values
In short: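 Measured: inhibition of mgt1 yeast growth by compound, normalized to vehicle-treated cultures.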
With `COc1ccc(/C=C2\CCc3ccccc3C2=O)cc1OC` the growth inhibition was 21% (inactive).
In the case of `O=Cc1ccccc1B(O)O`, the growth inhibition was 76% (active).
With `CC(=O)CC[N+](C)(C)C` the growth inhibition was -17% (inactive).
With `O=C(O)[C@H]1[C@@H](C2CCCCC2)O[C@@H](C2CCCCC2)O[C@H]1C(F)(F)F` the growth inhibition was 10% (inactive).
With `CCCCOc1ccc(Nc2c3ccccc3nc3ccccc23)cc1` the growth inhibition was 86% (active).
In the case of `N#C/C(=C1C=C/C(=N\O)C(Cl)=C\1)c1ccccc1`, the growth inhibition was 3% (inactive).
With `COc1ccc(C(=O)OCCc2ccccc2)cc1` the growth inhibition was -3% (inactive).
With `Cc1c2ccncc2c(C)c2c1oc1ccccc12` the growth inhibition was 10% (inactive).
With `CCCC#CCOC(=O)c1cc([N+](=O)[O-])cc([N+](=O)[O-])c1` the growth inhibition was 99% (active).
In the case of `Nc1nc(Nc2ccccc2)nc(Nc2ccccc2)n1`, the growth inhibition was -3% (inactive).
For `COc1ccc(/C=C2\S/C(=N/Nc3nc(-c4ccccc4)cs3)NC2=O)cc1OC`, the growth inhibition was 98% (active).
In the case of `CC(O)CN1C(=O)c2cccc3cc([N+](=O)[O-])cc(c23)C1=O` (stereo unspecified), the growth inhibition was 6% (inactive).
In the case of `Cn1c(COc2ccc(/C=N/NC(=O)CCC(=O)N/N=C/c3ccc(OCc4c[n+]5ccccc5n4C)cc3)cc2)c[n+]2ccccc12`, the growth inhibition was 4% (inactive).
In the case of `COC1=C(N=[N+]=[N-])C(=O)c2ncccc2C1=O`, the growth inhibition was 31% (inactive).
With `CCN(CC)c1ccc(N=Nc2cc(S(=O)(=O)O)ccc2O)c(O)c1` the growth inhibition was 4% (inactive).
For `O=C1C(C(O)(C(F)(F)F)C(F)(F)F)CCC1C(O)(C(F)(F)F)C(F)(F)F` (stereo unspecified), the growth inhibition was 8% (inactive).
With `CN(C)CCNC(=O)c1cccc2nc3c(ccc4ccccc43)nc12` the growth inhibition was 1% (inactive).
In the case of `CCC(C)/C(C)=N/NC(N)=O` (stereo unspecified), the growth inhibition was 1% (inactive).
In the case of `Nc1c([N+](=O)[O-])cc2c3c(cccc13)CC2`, the growth inhibition was 31% (inactive).
In the case of `CC1=Cc2ccc(C)cc2C(=O)C1=O`, the growth inhibition was 60% (inactive).
In the case of `C=Cc1c(C)c(O)cc2c1-c1ccc(O)c(C)c1CC2`, the growth inhibition was -3% (inactive).
For `NCC(O)CSCc1ccc(Cl)cc1` (stereo unspecified), the growth inhibition was -2% (inactive).
For `C[n+]1c(-c2ccc(NC(=O)c3ccc(C(=O)Nc4ccc(-c5cn6ccccc6[n+]5C)cc4)cc3)cc2)cn2ccccc21`, the growth inhibition was 20% (inactive).
For `CNC(=O)OCc1c(COC(=O)NC)c(C)n(-c2ccc(Cl)c(Cl)c2)c1C`, the growth inhibition was -14% (inactive).
For `[O-]c1c2cc(-[n+]3c(-c4ccccc4)cc(-c4ccccc4)cc3-c3ccccc3)cc1COCCOCCOCCOCCOC2`, the growth inhibition was -13% (inactive).
With `C[Si](C)(C)Cc1ccccc1C(=O)O` the growth inhibition was -2% (inactive).
